DT40 TDP1 no CPT = qHTS for Inhibitors of human tyrosyl-DNA phosphodiesterase 1 (TDP1): qHTS in cells in absence of CPT | DT40 Tdp1-/- hTDP1 cells, no CPT, ATP luminescence, 48 h | Potency, µM (titrated, usually from 46.2 µM), for the others: top-dose activity change, negative = growth inhibition, most hits filed as inhibitors | 15% of 420,000 active | AID 686978, 2013; note: potency is the fitted concentration of half-maximal effect; nearly all actives have a fitted effect of over 55% in size
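Cells were dispensed at 400 per well, compounds added by pin tool, plates incubated ≥48 hr at 37 °C, then CellTiter-Glo added for 30 min at room temperature before luminescence reading. Line: DT40 Tdp1-/- complemented with hTDP1; camptothecin omitted.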
HT1080 IDH1KD tx = qHTS for induction of synthetic lethality in tumor cells producing 2HG: qHTS for the HT-1080-IDH1KD cell line; HT-1080 IDH1 knockdown viability, ATP luminescence, 48 h; Potency, µM (series often up to 46.1 µM), for inactives: top-dose activity, negative = toxicity, usual class: cytotoxic; 2% of 360,000 active; AID 686971, 2013;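 note: potency is the fitted concentration of half-maximal effect; 0% = DMSO wells and -100% = cell-free medium wells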
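Viability of IDH1-knockdown HT-1080 fibrosarcoma cells was assessed by CellTiter-Glo after 48 h at 37 °C with titrated compound; concentration-effect curves were classified by fit quality and response size.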
DT40 TDP1 CPT = qHTS for Inhibitors of human tyrosyl-DNA phosphodiesterase 1 (TDP1): qHTS in cells in presence of CPT. chicken DT40 Tdp1-/-;hTDP1 cells + 20 nM CPT, ATP luminescence, 48 h. Potency, µM (highest dose often 46.2 µM), without a hit: top-dose activity change, negative = growth inhibition, actives largely listed as inhibitors. 12% of 420,000 active. AID 686979, 2013; note: potency is the fitted concentration of half-maximal effect; nearly all actives have a fitted effect of over 55% in size
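Chicken DT40 Tdp1-/- cells stably complemented with human TDP1 were seeded at 400 cells/well in medium containing 20 nM camptothecin, exposed to pin-transferred compounds, and grown at 37 °C for at least 48 hr. Viability was read as ATP luminescence.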
HT1080-NT tox = qHTS for induction of synthetic lethality in tumor cells producing 2HG: qHTS for the HT-1080-NT fibrosarcoma cell line. HT-1080-NT fibrosarcoma viability, CellTiter-Glo ATP luminescence, 48 h. Potency, µM (titrated, usually from 46.1 µM), for the others: at the highest dose activity, negative = less viability, hits mostly cytotoxic. 1.6% of 360,000 active. AID 686970, 2013;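 note: NT is the 2HG producing partner of a matched IDH1 knockdown line; potency is the fitted concentration of half-maximal effect; 0% = DMSO-treated cells and -100% = media-only wells without cells; nearly all actives have a fitted effect of over 55% in size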
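Viability by CellTiter-Glo luminescence after 48 h compound exposure at 37C of HT-1080-NT cells (750/well, RPMI, 5% FBS). % activity scaled between DMSO wells and medium-only wells, then curve-fitted and categorized by curve class.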
ALOX12 inh = Primary qHTS assay for inhibitors of human arachidonate 12S-lipoxygenase (ALOX12): Round 2; Polyunsaturated fatty acid lipoxygenase ALOX12 (Homo sapiens), P18054; purified 12hLO, xylenol orange hydroperoxide absorbance; Potency, µM (top dose mostly 108 µM), for the others: top-dose activity change, negative = inhibition, most hits filed as inhibitors; 1.1% of 580,000 active; note: potency is the fitted concentration of half-maximal effect
Target sequence (P18054 whole entry, looked up): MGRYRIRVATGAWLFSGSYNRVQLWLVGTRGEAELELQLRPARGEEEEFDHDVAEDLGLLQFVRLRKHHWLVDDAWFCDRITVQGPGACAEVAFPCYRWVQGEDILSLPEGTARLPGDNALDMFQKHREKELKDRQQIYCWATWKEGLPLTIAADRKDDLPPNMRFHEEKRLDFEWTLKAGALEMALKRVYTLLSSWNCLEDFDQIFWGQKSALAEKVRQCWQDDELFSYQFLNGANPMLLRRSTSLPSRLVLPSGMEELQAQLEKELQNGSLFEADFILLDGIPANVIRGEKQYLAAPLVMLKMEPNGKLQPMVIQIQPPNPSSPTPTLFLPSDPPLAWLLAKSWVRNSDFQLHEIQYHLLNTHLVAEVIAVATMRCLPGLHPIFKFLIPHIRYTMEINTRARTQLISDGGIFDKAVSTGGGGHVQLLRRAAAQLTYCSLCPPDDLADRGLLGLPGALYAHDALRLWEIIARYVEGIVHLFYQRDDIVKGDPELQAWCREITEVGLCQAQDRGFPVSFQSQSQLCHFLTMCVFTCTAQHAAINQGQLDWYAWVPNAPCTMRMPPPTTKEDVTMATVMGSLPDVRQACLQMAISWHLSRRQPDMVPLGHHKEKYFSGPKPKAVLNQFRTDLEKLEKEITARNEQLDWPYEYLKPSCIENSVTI
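Purified human 12hLO at 150 nM in 25 mM Hepes, 0.01% Triton X-100, pH 7.0, preincubated 15 min at room temperature with compound. Reaction started with 40 uM arachidonic acid, 30 min at room temperature. Hydroperoxide measured by Fe-xylenol orange, 573/405 nm absorbance ratio.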
IL-1B inflam inh = qHTS for Inhibitors of Inflammasome Signaling: IL-1-beta AlphaLISA Primary Screen; activity change, % at 57.5 µM; 4.7% of 360,000 active; THP-1 LPS/ATP IL-1B secretion, AlphaLISA, 16 h; stronger effect = lower value; in the data active = activity change below about -50%; inconclusive = mostly about -30% to -49%
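THP-1 cells pretreated 1 hr with compounds (up to 57.5 uM final), then stimulated with LPS (250 ng/mL final) plus ATP (1.25 mM final); secreted IL-1B measured by AlphaLISA after 16 hr, decreased signal indicating inhibition.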
Numbers without * were called inactive; ? = inconclusive; nt = no result shown; ! = not active in a repeat; [ ] = another dose, or the depositor's remark. The sample as a whole holds a higher share of hits than the screen did. Unless noted, calls come from the whole dose curve; as a rule, active = well fitted curve in the direction sought with a large enough effect; inconclusive = small, poorly fitted or top-dose-only effect, or another doubt; inactive = no such curve, though single readings can be large; an effect the other way counts as inactive or inconclusive. Unless noted, % is set by controls: 0 for no effect and ±100 for the full control effect.

SMILES | DT40 TDP1 no CPT | HT1080 IDH1KD tx | DT40 TDP1 CPT | HT1080-NT tox | ALOX12 inh | IL-1B inflam inh
CCCCCCc1cc2cc(C(=O)Nc3ccccc3OC)c(=O)oc2cc1O | 16.4µM* | 2.3% | 16.4µM* | 5.5% | -0.8% | 7.0
CC(=O)N[C@@H]1CN(Cc2cccc(C#N)c2)C[C@H]1CO | nt | nt | nt | nt | 38.6% | nt
CN(Cc1cncs1)C1CCCc2ccccc21 (centres undefined) | nt | nt | nt | nt | 16.3%[176 µM] | nt
CCNc1cc(N2CCC(CCC(=O)N3CCN(c4cccc(OC)c4)CC3)CC2)ncn1 | nt | nt | nt | nt | 28.1% | nt
Oc1ccccc1C1=Nc2nc3ccccc3n2C(c2ccccc2)C1 (centres undefined) | 18.4µM* | -18.7% | 20.6µM* | -10.2% | ? | -9.0
O=S(=O)(Nc1cccc(-c2cn3cccnc3n2)c1)c1ccc(-c2ccccc2)cc1 | 14.6µM* | -6.9% | ? | -6.2% | 0.0% | 1.2
O=C(Cn1cnc2onc(-c3ccc(F)cc3)c2c1=O)Nc1ccc(F)c(Cl)c1 | ? | nt | 9.2µM* | nt | -13.5% | nt
CCCCN(C)CCNC(=O)c1cc2c(-c3ccccc3F)nn(C)c2s1 | ? | ? | -11.8% | 18.4µM* | 19.8% | -97.2*
CC1=C(c2ccccc2)[N+](=O)C(C)(c2ccc(C)cc2)N1[O-] (centres undefined) | nt | nt | nt | nt | 11.2% | nt
COc1cc(CNC(=O)c2cc(-c3cc(F)ccc3OC(C)C)n[nH]2)cc(OC)c1 | ? | ? | 16.4µM* | ? | -5.2% | ?
CC(=O)N1Cc2ccccc2OC2(CCN(C(=O)c3ccnc(N)c3)CC2)C1 | nt | nt | nt | nt | 10.8%[6.33 µM] | nt
O=C(NNC(=O)c1ccco1)c1ccco1 | -8.4% | 1.7% | 3.9% | 0.2% | 3.5% | -9.2
CC(NC(=O)c1cccc(C(F)(F)F)c1)C1CC2CCC1C2 (centres undefined) | nt | nt | nt | nt | 35.8% | nt
Cc1ccccc1Cn1c2ccccc2c2cnn(CC(=O)NC(C)CCc3ccccc3)c(=O)c21 (centres undefined) | 9.2µM* | nt | 9.2µM* | nt | -9.6% | nt
Cc1ccc2c(c1)C(=O)N1[C@H]3c4cc(Br)ccc4OC[C@@H]3[C@H](c3ccccc3)[C@]1(C)C(=O)N2 | 23.1µM* | ? | 23.1µM* | ? | -17.2% | -23.0
Cc1ccc(C)c(CN2CCC(CNC(=O)Nc3ccc(Cl)cc3)CC2)c1 | ? | -12.7% | 20.6µM* | -1.3% | -33.7% | -94.6*
N#C/C(=C\c1cccs1)C(=O)N1CCOCC1 | 1.1% | 21.5% | 8.4% | 11.5% | 132.4% | -10.2
CCn1c(=O)c(C(=O)CN(C)CC(=O)Nc2ccccc2Br)c(N)n(Cc2ccccc2)c1=O | 18.4µM* | -10.4% | 20.6µM* | -14.0% | -11.3% | 4.3
O=C(CCS(=O)(=O)C1CCCC1)NCC(O)c1cccc(Cl)c1 (centres undefined) | nt | nt | nt | nt | -5.1% | nt
Cc1ccc(Cl)cc1-n1c(=O)c2sc3ccccc3c2n(Cc2ccccc2)c1=O | 5.8µM* | nt | 23.1µM* | nt | 0.0% | nt
Cc1ccc(C(=O)CSc2nn3c(=O)c(C(C)(C)C)nnc3s2)cc1 | 18.4µM* | 6.0% | ? | 5.6% | 12.8% | -28.0
O=C(O)/C(=C\c1ccc(-c2ccccc2[N+](=O)[O-])o1)c1ccccc1 | -8.8% | -1.3% | -14.7% | -2.7% | ? | 18.7
OC(COc1ccccc1)Cn1c2ccccc2c2ccccc21 (centres undefined) | ? | ? | ? | ? | -20.5% | 0.0
C[C@H]1C=C(C(=O)NCc2nc3ccccc3[nH]2)O[C@@H](OCCCCO)C1 | -19.8% | 5.2% | -11.1% | 4.6% | ? | 5.1
